This is an account of results in PMC9911399, “Two distinct binding modes provide the RNA-binding protein RbFox with extraordinary sequence specificity”.

Sequences and labels used below:
T1: RBFOX1 RRM RbFoxmut (Fox-RRM*) (Homo sapiens, UniProt Q9NWB1 109-208, R118D;E147R;N151S;E152T)
T1 sequence: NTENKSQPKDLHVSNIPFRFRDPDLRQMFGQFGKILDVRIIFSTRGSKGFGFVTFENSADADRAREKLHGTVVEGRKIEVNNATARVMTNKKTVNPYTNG

B1: UCUUCCC (DNA:RNA)
RNA: GGGAGACCGGAAUUCAGAUUGUCCUCUUCCCUUAAAUCCCGUCGUAGCCACCA
DNA 1: CAATCTGAATTCCGGTCTCCC
DNA 2: TGGTGGCTACGACGGGATT
B2: UUAUACA (DNA:RNA)
RNA: B1 RNA with C26U, U27A, C29A, C31A
DNA 1: CAATCTGAATTCCGGTCTCCC
DNA 2: TGGTGGCTACGACGGGATT
B3: CAUUUCC (DNA:RNA)
RNA: B1 RNA with U25C, C26A, C29U
DNA 1: CAATCTGAATTCCGGTCTCCC
DNA 2: TGGTGGCTACGACGGGATT
B4: UAUGUCC (DNA:RNA)
RNA: B1 RNA with C26A, U28G, C29U
DNA 1: CAATCTGAATTCCGGTCTCCC
DNA 2: TGGTGGCTACGACGGGATT
B5: UUAUGUA (DNA:RNA)
RNA: B1 RNA with C26U, U27A, C29G, C30U, C31A
DNA 1: CAATCTGAATTCCGGTCTCCC
DNA 2: TGGTGGCTACGACGGGATT
B6: UUGUAUG (DNA:RNA)
RNA: B1 RNA with C26U, U27G, C29A, C30U, C31G
DNA 1: CAATCTGAATTCCGGTCTCCC
DNA 2: TGGTGGCTACGACGGGATT
B7: GGAUGUG (DNA:RNA)
RNA: B1 RNA with U25G, C26G, U27A, C29G, C30U, C31G
DNA 1: CAATCTGAATTCCGGTCTCCC
DNA 2: TGGTGGCTACGACGGGATT
B8: GUAUGUG (DNA:RNA)
RNA: B1 RNA with U25G, C26U, U27A, C29G, C30U, C31G
DNA 1: CAATCTGAATTCCGGTCTCCC
DNA 2: TGGTGGCTACGACGGGATT
B9: GGAUGUC (DNA:RNA)
RNA: B1 RNA with U25G, C26G, U27A, C29G, C30U
DNA 1: CAATCTGAATTCCGGTCTCCC
DNA 2: TGGTGGCTACGACGGGATT
B10: CGUGUCG (DNA:RNA)
RNA: B1 RNA with U25C, C26G, U28G, C29U, C31G
DNA 1: CAATCTGAATTCCGGTCTCCC
DNA 2: TGGTGGCTACGACGGGATT
B11: GUGUAUG (DNA:RNA)
RNA: B1 RNA with U25G, C26U, U27G, C29A, C30U, C31G
DNA 1: CAATCTGAATTCCGGTCTCCC
DNA 2: TGGTGGCTACGACGGGATT
B12: GGAGAUG (DNA:RNA)
RNA: GGGAGACCGGAAUUCAGAUUGUCCGGAGAUGUUAAAUCCCGUCGUAGCCACCA
DNA 1: CAATCTGAATTCCGGTCTCCC
DNA 2: TGGTGGCTACGACGGGATT
B13: CUAUGUG (DNA:RNA)
RNA: B12 RNA with G25C, G26U, G28U, A29G
DNA 1: CAATCTGAATTCCGGTCTCCC
DNA 2: TGGTGGCTACGACGGGATT
B14: CGUUGUG (DNA:RNA)
RNA: B12 RNA with G25C, A27U, G28U, A29G
DNA 1: CAATCTGAATTCCGGTCTCCC
DNA 2: TGGTGGCTACGACGGGATT
B15: GUGUCCG (DNA:RNA)
RNA: B1 RNA with U25G, C26U, U27G, C31G
DNA 1: CAATCTGAATTCCGGTCTCCC
DNA 2: TGGTGGCTACGACGGGATT
B16: ACUCCUU (DNA:RNA)
RNA: B1 RNA with U25A, U28C, C30U, C31U
DNA 1: CAATCTGAATTCCGGTCTCCC
DNA 2: TGGTGGCTACGACGGGATT
B17: UUGUUCC (DNA:RNA)
RNA: B1 RNA with C26U, U27G, C29U
DNA 1: CAATCTGAATTCCGGTCTCCC
DNA 2: TGGTGGCTACGACGGGATT
B18: AAAUGUA (DNA:RNA)
RNA: B12 RNA with G25A, G26A, G28U, A29G, G31A
DNA 1: CAATCTGAATTCCGGTCTCCC
DNA 2: TGGTGGCTACGACGGGATT
B19: CGUAUUA (DNA:RNA)
RNA: B12 RNA with G25C, A27U, G28A, A29U, G31A
DNA 1: CAATCTGAATTCCGGTCTCCC
DNA 2: TGGTGGCTACGACGGGATT
B20: AUGUGAG (DNA:RNA)
RNA: B12 RNA with G25A, G26U, A27G, G28U, A29G, U30A
DNA 1: CAATCTGAATTCCGGTCTCCC
DNA 2: TGGTGGCTACGACGGGATT
B21: GAUAGGC (DNA:RNA)
RNA: B1 RNA with U25G, C26A, U28A, C29G, C30G
DNA 1: CAATCTGAATTCCGGTCTCCC
DNA 2: TGGTGGCTACGACGGGATT
B22: AAGUUCU (DNA:RNA)
RNA: B1 RNA with U25A, C26A, U27G, C29U, C31U
DNA 1: CAATCTGAATTCCGGTCTCCC
DNA 2: TGGTGGCTACGACGGGATT
B23: CGUGAUC (DNA:RNA)
RNA: B12 RNA with G25C, A27U, G31C
DNA 1: CAATCTGAATTCCGGTCTCCC
DNA 2: TGGTGGCTACGACGGGATT
B24: UGUGAUG (DNA:RNA)
RNA: B12 RNA with G25U, A27U
DNA 1: CAATCTGAATTCCGGTCTCCC
DNA 2: TGGTGGCTACGACGGGATT
B25: CGUGAUG (DNA:RNA)
RNA: B12 RNA with G25C, A27U
DNA 1: CAATCTGAATTCCGGTCTCCC
DNA 2: TGGTGGCTACGACGGGATT
B26: UGAUCUG (DNA:RNA)
RNA: B12 RNA with G25U, G28U, A29C
DNA 1: CAATCTGAATTCCGGTCTCCC
DNA 2: TGGTGGCTACGACGGGATT
B27: UGUGAUC (DNA:RNA)
RNA: B12 RNA with G25U, A27U, G31C
DNA 1: CAATCTGAATTCCGGTCTCCC
DNA 2: TGGTGGCTACGACGGGATT
B28: UGUGUGA (DNA:RNA)
RNA: B12 RNA with G25U, A27U, A29U, U30G, G31A
DNA 1: CAATCTGAATTCCGGTCTCCC
DNA 2: TGGTGGCTACGACGGGATT
B29: GCGAGGG (DNA:RNA)
RNA: B12 RNA with G26C, A27G, G28A, A29G, U30G
DNA 1: CAATCTGAATTCCGGTCTCCC
DNA 2: TGGTGGCTACGACGGGATT
B30: GUCAGAC (DNA:RNA)
RNA: B12 RNA with G26U, A27C, G28A, A29G, U30A, G31C
DNA 1: CAATCTGAATTCCGGTCTCCC
DNA 2: TGGTGGCTACGACGGGATT
B31: CAAGAAC (DNA:RNA)
RNA: B12 RNA with G25C, G26A, U30A, G31C
DNA 1: CAATCTGAATTCCGGTCTCCC
DNA 2: TGGTGGCTACGACGGGATT

Numbering of substitutions follows the chain as printed; changes in the protein carry UniProt numbers. Whole data set: some 16,000 sequences, median “ka relative to ugcaugu” near 0.096, cut for the highest 2% near 0.35. The sample as a whole holds a higher share of the highest values than the screen did.

In this assay the target is T1, RBFOX1 RRM RbFoxmut (Fox-RRM*). Briefly: EMSA; HiTS-Eq, 1 nM pool, 10 min; buffer printed only for the single-RNA assays: 10 mM Tris pH 7.5, 150 mM NaCl, 3.4 mM EDTA, 0.001% NP-40, 30 C. Conditions: tags: His6 N-terminal (pET28a); label: 5' 32P. The method, boiled down:
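Relative association constants, normalised to the cognate motif, were derived by comparing read counts of each RNA species with those of the control reaction. The RNA sequenced was the free fraction, separated by 8% native PAGE after a 10 min equilibration in 50 µL of 1 nM 5′-radiolabelled RNA (7 randomized nucleotides) with increasing concentrations of purified wild-type or mutant RbFox RRM.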
A general note: In EMSA bound probe runs differently from free probe, usually more slowly.
With B1, the binding signal was 0.0652 KA relative to UGCAUGU.
The figure for B2 is 0.0696 KA relative to UGCAUGU.
Consider B3, for which the binding signal is 0.0842 KA relative to UGCAUGU.
Under B4 stands 0.107 KA relative to UGCAUGU; under B5, 0.19 KA relative to UGCAUGU.
The figure for B6 is 1.24 KA relative to UGCAUGU; for B7 it is 0.451 KA relative to UGCAUGU; for B8 it is 0.787 KA relative to UGCAUGU.
On to B9, for which the binding signal was 0.295 KA relative to UGCAUGU.
The figure for B10 is 0.126 KA relative to UGCAUGU; for B11 it is 1.38 KA relative to UGCAUGU.
As to B12, the binding signal was 0.312 KA relative to UGCAUGU.
The figure for B13 is 0.134 KA relative to UGCAUGU.
For the molecule B14, the binding signal is 0.17 KA relative to UGCAUGU.
Under B15 stands 0.216 KA relative to UGCAUGU; under B16, 0.0436 KA relative to UGCAUGU.
The figure for B17 is 0.104 KA relative to UGCAUGU.
Under B18 stands 0.166 KA relative to UGCAUGU.
B19: the binding signal was 0.126 KA relative to UGCAUGU.
Regarding B20, the binding signal is 0.17 KA relative to UGCAUGU.
Under B21 stands 0.0824 KA relative to UGCAUGU.
Under B22 stands 0.0763 KA relative to UGCAUGU; under B23, 0.118 KA relative to UGCAUGU.
Under B24 stands 1.01 KA relative to UGCAUGU; under B25, 0.268 KA relative to UGCAUGU.
For the molecule B26, the binding signal was 0.0664 KA relative to UGCAUGU.
Under B27 stands 0.395 KA relative to UGCAUGU; under B28, 0.209 KA relative to UGCAUGU; under B29, 0.0739 KA relative to UGCAUGU.
On to B30, for which the binding signal was 0.0721 KA relative to UGCAUGU.
The figure for B31 is 0.106 KA relative to UGCAUGU.
